# From PubChem
# D3 antag: D3 dopamine receptor (human) antagonism | P35462 | D3R cells, DiscoveRx beta-arrestin luminescence, antagonist mode; hits give low values | max response, negative = inhibition, % | actives 2.5% (n = 360,000) | AID 652054; in the data active = max response below about -50%; inconclusive = no clear call, values can overlap the other calls; note: % is set by controls: 0 for no effect and ±100 for the full control effect
# Target sequence (P35462 whole entry, looked up): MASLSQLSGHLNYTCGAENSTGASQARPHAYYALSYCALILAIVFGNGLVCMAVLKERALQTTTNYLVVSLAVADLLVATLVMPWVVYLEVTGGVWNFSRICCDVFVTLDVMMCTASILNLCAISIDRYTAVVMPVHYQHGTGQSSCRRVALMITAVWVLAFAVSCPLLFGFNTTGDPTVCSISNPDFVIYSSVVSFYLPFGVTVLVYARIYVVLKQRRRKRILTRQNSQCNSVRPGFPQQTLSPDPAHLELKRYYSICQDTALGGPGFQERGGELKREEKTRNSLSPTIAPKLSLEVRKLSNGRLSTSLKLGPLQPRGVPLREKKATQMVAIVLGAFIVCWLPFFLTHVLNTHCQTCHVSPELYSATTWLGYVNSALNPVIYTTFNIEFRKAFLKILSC
#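 Cells plated overnight at 1500 cells/well, then exposed to library compounds with dopamine controls for 90 minutes at 37 degrees C. DiscoveRx reagent added for 30–60 minutes at room temperature; luminescence read, quantitative HTS format.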
# DT40 TDP1 no CPT: qHTS for Inhibitors of human tyrosyl-DNA phosphodiesterase 1 (TDP1): qHTS in cells in absence of CPT; DT40 Tdp1-/- hTDP1 cells, no CPT, ATP luminescence, 48 h; Potency, µM (doses to about 46.2 µM), without a hit: at the top dose activity change, negative = growth inhibition, actives largely listed as inhibitors; actives 15% (n = 420,000); note: potency is the fitted concentration of half-maximal effect; % is set by controls: 0 for no effect and ±100 for the full control effect; nearly all actives have a fitted effect of over 55% in size
#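 DT40 Tdp1-/-;hTDP1 cells, no CPT (DMSO vehicle only), 400 cells/well; compounds pin-transferred; ≥48 hr, 37 °C; CellTiter-Glo 30 min RT dark, luminescence read.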
# ClpP mod: qHTS Assay for Activators of ClpP; ATP-dependent Clp protease proteolytic subunit (Bacillus subtilis (strain 168)), P80244; purified B. subtilis ClpP, FRET peptide cleavage, 20 min; Potency, µM (series often up to 57.5 µM), for inactives: at the top dose activity change, negative = active; actives 1.9% (n = 340,000); AID 651965, 2013; active = well fitted falling curve with a large enough effect; inconclusive = small, poorly fitted or top-dose-only effect; inactive = no such curve, though single readings can be large or run the other way; note: potency is the fitted concentration of half-maximal effect; the source files actives as falling curves though it sought activators and does not explain the sign; nearly all actives have a fitted effect of over 65% in size
# Target sequence (P80244 whole entry, looked up): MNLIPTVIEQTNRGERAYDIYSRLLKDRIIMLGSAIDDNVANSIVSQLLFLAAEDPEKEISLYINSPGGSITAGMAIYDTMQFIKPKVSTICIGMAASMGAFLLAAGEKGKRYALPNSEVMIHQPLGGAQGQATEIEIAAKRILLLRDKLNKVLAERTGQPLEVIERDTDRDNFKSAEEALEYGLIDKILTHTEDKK
#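 FRET quenching reversal measured ClpP activation: 10 microg/mL B. subtilis ClpP at pH 8 with the FRET-FV decapeptide, read at 430 nm after 320 nm excitation. The 20-min minus 0-min signal was scaled between DMSO/no-enzyme wells and ADEP (5.8 microM final).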
# DRD3 agonist: D3 dopamine receptor (human) agonism | D3R DiscoveRx beta-arrestin cells, luminescence, 90 min | max activation, % | actives 0.58% (n = 410,000); in the data active = max activation above about 30%; note: 0% is about no effect
#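 Cells at 1500/well, incubated overnight, then treated with pinned compounds (dopamine as control) for 90 min at 37 degrees C. DiscoveRx reagent added for 30 - 60 minutes at room temperature; luminescence read.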
# TDP1 cell CPT: growth inhibition of DT40 Tdp1-/-;hTDP1 cells with camptothecin (screen for TDP1 inhibitors) | chicken DT40 Tdp1-/-;hTDP1 cells + 20 nM CPT, ATP luminescence, 48 h | Potency, µM (series often up to 46.2 µM), inactives show at the highest dose activity change, negative = growth inhibition, usual class: inhibitors | actives 12% (n = 420,000); note: potency is the fitted concentration of half-maximal effect; % is set by controls: 0 for no effect and ±100 for the full control effect; nearly all actives have a fitted effect of over 55% in size
#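 Chicken DT40 Tdp1-/- cells stably complemented with human TDP1 were seeded at 400 cells/well in medium containing 20 nM camptothecin, exposed to pin-transferred compounds, and grown at 37 °C for at least 48 hr. Viability was read as ATP luminescence.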
# IL-1B inflam inh: blocks inflammasome-driven IL-1 beta release; activity change, % at 57.5 µM; actives 4.7% (n = 360,000); AID 743279; THP-1 LPS/ATP IL-1B secretion, AlphaLISA, 16 h; hits give low values; in the data active = activity change below about -50%; inconclusive = mostly about -30% to -49%; note: % is set by controls: 0 for no effect and ±100 for the full control effect
#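 THP-1 cells pretreated 1 hr with compounds (up to 57.5 uM final), then stimulated with LPS (250 ng/mL final) plus ATP (1.25 mM final); secreted IL-1B measured by AlphaLISA after 16 hr, decreased signal indicating inhibition.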
# Numbers without * were called inactive; ? = inconclusive; . = no result given; [ ] = another dose, or the depositor's remark. Rows were chosen to be rich in hits. Some 21% of all compounds tested hit in one or more screens of this group. Unless noted, calls come from the whole dose curve; as a rule, active = well fitted inhibition curve with a large enough effect; inconclusive = small, poorly fitted or top-dose-only effect; inactive = flat fitted curve, though single readings scatter.
SMILES,D3 antag,DT40 TDP1 no CPT,ClpP mod,DRD3 agonist,TDP1 cell CPT,IL-1B inflam inh
Cc1ccc(S(=O)(=O)N2CCN(C(=O)N3CCCCC3)CC2)c(C)c1,0,?,-1%,1,?,-12
c1ccc2c(c1)CCNC2c1ccncc1 (centres undefined),?,-5%,0%,-31,6%,18
Cc1ccc(C(=O)NC(=S)N2CCN(c3ccc([N+](=O)[O-])cc3)CC2)cc1,-53*,26µM*,2%,-23,?,-2
CC(=O)Nc1cc(O)c2nonc2c1O,.,0.71µM*,-9%,.,0.63µM*,.
Cc1ccccc1OCCC(=O)OCC(=O)Nc1ccc(N2CCOCC2)cc1,-20,?,1%,-5,16µM*,-62*
COc1ccc(S(=O)(=O)N(CC(=O)Nc2ccc(S(=O)(=O)N3CCOCC3)cc2)Cc2ccc(F)cc2)cc1,0,15µM*,0%,5,21µM*,-21
COc1ccc(CNc2nc3c(-c4ccccc4)nnn3c3ccccc23)cc1,.,?,3%,-1,?,.
CCOC(=O)C1(Cc2cccc(OC)c2)CCN(Cc2cccc(OC)c2OC)CC1,-1,18µM*,.,-10,?,-65*
CCCCn1c(N)c(N(CC(C)C)C(=O)CSc2nnc(-c3ccc(Cl)cc3)o2)c(=O)[nH]c1=O,1,-7%,.,13,11%,19
CCc1c(C)sc(NC(=O)c2cccs2)c1C(=O)OC(C)C,-54*,-20%,?,3,-7%,0
CCOc1ccc(N/C(N)=N/c2nc(C)cc(C)n2)cc1,3,26µM*,0%,9,21µM*,-3
O=C(CCN1C(=O)/C(=C/c2ccccc2)SC1=S)Nc1cccnc1,0,?,1%,24,-5%,-7
CCOc1ccc(S(=O)(=O)NCc2ccncc2)cc1NC(=O)c1ccccc1F,4,1.5µM*,0%,-31,-24%,55
CC(C)=CCOc1ccc(/C=C/C(=O)c2ccc(OCC=C(C)C)cc2OCC(=O)O)cc1,.,2%,.,2,1%,.
CCNC(=O)c1c(C)oc2ncn(C)c(=O)c12,.,-19%,0%,-2,-9%,.
Cc1nn(C(C)(C)C)c(OC(=O)c2cccs2)c1Sc1ccccc1,-53*,-11%,-1%,-4,2%,9
Cc1cc(N)n2ncc(-c3ccc(Cl)cc3)c2n1,25,?,22µM*,1,18µM*,-14
CCn1cc2nc(SCC(=O)Nc3ccc(OC)cc3OC)n(Cc3ccc(Cl)cc3)c(=O)c2n1,.,18µM*,1%,-4,21µM*,.
Nc1[nH]c(C(=O)c2ccccc2)c(-c2ccc(Cl)c(F)c2)c1C(=O)NCCc1c[nH]c2ccccc12,18,?,-2%,8,?,-9
COc1cccc(NC(=O)C2CCCN(S(=O)(=O)c3cccc4nsnc34)C2)c1 (centres undefined),-19,16µM*,0%,-11,?,-8
CCCc1cc(=O)[nH]c2nnc(SCC(=O)NCc3ccc4c(c3)OCO4)n12,19,17%,-12%,-4,-8%,-5
COc1ccccc1N1CCN(C(CNC(=O)C(=O)NCCc2ccccc2)c2cccnc2)CC1 (centres undefined),.,8.2µM*,1%,9,10µM*,.
O=C(Nc1cccc(-c2ccc(N3CCCCC3)nn2)c1)c1ccc(Br)o1,6,12µM*,-3%,0,21µM*,21
Cc1cc(C)c2c(CN3CCN(c4ccccc4F)CC3)cc(=O)oc2c1,?,?,-4%,-15,23µM*,14
CN(C)c1ccnc(Nc2ccc(O)cc2)c1C#N,7,0%,.,22,4%,1
SMILES,D3 antag,DT40 TDP1 no CPT,ClpP mod,DRD3 agonist,TDP1 cell CPT,IL-1B inflam inh
COC(=O)c1ccc(Oc2nc3c(c(=O)n(C)c(=O)n3C)n2C(C)C)cc1,.,-23%,1%,1,?,.
COc1ccc(/C=N/NC(=S)Nc2cc(S(=O)(=O)N3CCOCC3)ccc2N2CCOCC2)cc1O,9,?,-5%,2,9.2µM*,0
COc1ccc(-c2csc(NC3=NCCCCC3)n2)cc1,3,2%,1%,-2,-4%,-4
O=C1CCc2cc(S(=O)(=O)NCc3ccc(F)cc3)cc3c2N1CCC3,10,?,.,-3,-4%,-23
COc1ccc(F)cc1-c1cc(C(=O)Nc2ccc(C)c(NS(C)(=O)=O)c2)[nH]n1,-8,16µM*,1%,-18,18µM*,-54*
Cc1csc(NC(C)c2nc3cc(C(F)(F)F)ccc3n2CCCO)n1 (centres undefined),0,?,0%,-1,-18%,-1
COc1ccc(OC)c(S(=O)(=O)N2CCC(NC(=O)c3ccccc3)CC2)c1,18,?,-1%,8,-7%,5
COc1cccc(CNC(=O)c2cc(S(=O)(=O)N3CCOCC3)ccc2N2CCCC2)c1,10,?,-5%,-3,-20%,-15
O=C(NCC(c1cccnc1)N1CCc2ccccc21)c1ccc(F)c(F)c1 (centres undefined),.,9.2µM*,1%,-14,13µM*,.
COc1cccc(OCC(=O)NCC2CCCO2)c1 (centres undefined),-11,12%,0%,-5,2%,0
CCOc1ccccc1NC(=O)c1cccc(NC(=O)CC(c2ccccc2)c2ccccc2)c1,7,26µM*,-24%,9,23µM*,-11
CC(=O)Nc1ccc(N/C(N)=N/c2nc(C)cc(C)n2)cc1,-6,?,.,2,?,-93*
CN(C)Cc1csc(NC(=O)Nc2cccc(C(F)(F)F)c2)n1,-10,18µM*,-1%,-2,15µM*,-7
CC(C)Oc1ccc(CNC(=O)c2cc(S(=O)(=O)N3CCOCC3)cn2C)cc1,10,17%,2%,2,14%,38
COc1ccccc1C(=O)NNC(=O)c1cc2ccccc2cc1O,19,18µM*,-4%,3,13µM*,79
O=C(Nc1ccccc1C(F)(F)F)N1CCC(n2c(=O)[nH]c3ccccc32)CC1,-4,-7%,0%,-1,0%,-4
